In paper PMC7862700, “An all-to-all approach to the identification of sequence-specific readers for epigenetic DNA modifications on cytosine”:

Legend:
Test in all cases: DAPPL (digital affinity profiling via proximity ligation, sequencing); 10 mM Tris-HCl pH 7.5, 50 mM NaCl, 1 mM DTT, 4% glycerol, room temperature, 30 min; GST-TFs on glutathione beads, 16-mer random dsDNA library, 0.1% formaldehyde crosslink after washing; high values mean tight binding
[1] = target: T1, FEV (Homo sapiens, UniProt Q99581 1-238); details: protein: recombinant; tags: N-terminal GST; dsDNA, one strand shown
T1 sequence: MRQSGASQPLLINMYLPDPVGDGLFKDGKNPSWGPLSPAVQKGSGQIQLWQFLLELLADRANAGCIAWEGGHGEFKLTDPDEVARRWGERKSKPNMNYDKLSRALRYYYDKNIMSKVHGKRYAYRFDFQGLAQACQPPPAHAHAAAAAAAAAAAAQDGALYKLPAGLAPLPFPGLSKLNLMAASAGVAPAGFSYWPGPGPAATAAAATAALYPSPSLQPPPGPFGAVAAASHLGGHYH
In short: (§1)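 After expression in yeast as GST fusions, human transcription factors were bound to glutathione beads, DNA-barcoded and mixed with a tag-only sample. The pools were incubated with 200 nmole of a 16-mer random double-stranded DNA library in Tris/NaCl/DTT/glycerol buffer (30 min, room temperature), washed and crosslinked with 0.1% formaldehyde. Proximity ligation with BsaI/T4 ligase ran for 1 h at 37 °C, before PCR amplification and sequencing on an Illumina NextSeq500. Binding signal is a hexamer's read frequency for a factor divided by its frequency for the tag-only sample.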

[2] = target: ETV5 (Homo sapiens, UniProt P41161 1-510); details: protein: recombinant; tags: N-terminal GST; dsDNA, one strand shown
Sequence of ETV5 (P41161 whole entry): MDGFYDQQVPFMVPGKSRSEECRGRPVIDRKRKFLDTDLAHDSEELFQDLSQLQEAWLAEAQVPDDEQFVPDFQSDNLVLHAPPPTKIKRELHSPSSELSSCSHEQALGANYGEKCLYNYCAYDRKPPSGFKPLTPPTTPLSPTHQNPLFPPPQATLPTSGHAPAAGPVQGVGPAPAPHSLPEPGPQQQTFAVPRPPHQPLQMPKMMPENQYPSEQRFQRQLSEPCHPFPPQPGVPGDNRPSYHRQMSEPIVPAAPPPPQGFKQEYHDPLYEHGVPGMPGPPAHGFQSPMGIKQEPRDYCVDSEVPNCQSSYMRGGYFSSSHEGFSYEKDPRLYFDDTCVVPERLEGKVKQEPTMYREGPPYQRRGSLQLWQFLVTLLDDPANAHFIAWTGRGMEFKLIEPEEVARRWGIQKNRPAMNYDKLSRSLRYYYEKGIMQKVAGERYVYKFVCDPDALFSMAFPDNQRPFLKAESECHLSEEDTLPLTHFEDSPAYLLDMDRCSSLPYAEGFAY
In short: as §1

[3] = target: HSF1 (Homo sapiens, UniProt Q00613 1-529); details: protein: recombinant; tags: N-terminal GST; chain copies: 3; dsDNA, one strand shown
Sequence of HSF1 (Q00613 whole entry): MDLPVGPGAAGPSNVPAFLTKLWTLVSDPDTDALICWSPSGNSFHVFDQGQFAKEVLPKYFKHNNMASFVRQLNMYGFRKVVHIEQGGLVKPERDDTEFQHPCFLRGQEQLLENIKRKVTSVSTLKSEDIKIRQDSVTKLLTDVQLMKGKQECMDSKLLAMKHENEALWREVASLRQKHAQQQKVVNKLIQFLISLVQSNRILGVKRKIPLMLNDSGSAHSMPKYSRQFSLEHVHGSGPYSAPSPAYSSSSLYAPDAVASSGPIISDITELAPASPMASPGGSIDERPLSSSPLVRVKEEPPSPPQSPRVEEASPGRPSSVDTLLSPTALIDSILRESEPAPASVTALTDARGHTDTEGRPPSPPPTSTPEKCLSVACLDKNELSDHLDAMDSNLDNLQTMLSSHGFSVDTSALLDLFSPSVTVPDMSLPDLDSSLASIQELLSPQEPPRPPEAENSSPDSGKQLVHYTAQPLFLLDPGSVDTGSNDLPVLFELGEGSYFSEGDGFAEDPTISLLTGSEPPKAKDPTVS
In short: as §1

[4] = target: T2, SPIC (Homo sapiens, UniProt Q8N5J4 1-248); details: protein: recombinant; tags: N-terminal GST; dsDNA, one strand shown
T2 sequence: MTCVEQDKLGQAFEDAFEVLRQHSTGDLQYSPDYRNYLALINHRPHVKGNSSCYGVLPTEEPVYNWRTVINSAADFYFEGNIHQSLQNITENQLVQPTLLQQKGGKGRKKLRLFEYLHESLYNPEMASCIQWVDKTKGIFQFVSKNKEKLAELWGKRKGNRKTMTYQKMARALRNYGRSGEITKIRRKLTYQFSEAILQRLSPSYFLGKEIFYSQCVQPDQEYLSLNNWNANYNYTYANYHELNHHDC
In short: as §1

[5] = target: ELF4 (Homo sapiens, UniProt Q99607 1-663); details: protein: recombinant; tags: N-terminal GST; dsDNA, one strand shown
Sequence of ELF4 (Q99607 whole entry): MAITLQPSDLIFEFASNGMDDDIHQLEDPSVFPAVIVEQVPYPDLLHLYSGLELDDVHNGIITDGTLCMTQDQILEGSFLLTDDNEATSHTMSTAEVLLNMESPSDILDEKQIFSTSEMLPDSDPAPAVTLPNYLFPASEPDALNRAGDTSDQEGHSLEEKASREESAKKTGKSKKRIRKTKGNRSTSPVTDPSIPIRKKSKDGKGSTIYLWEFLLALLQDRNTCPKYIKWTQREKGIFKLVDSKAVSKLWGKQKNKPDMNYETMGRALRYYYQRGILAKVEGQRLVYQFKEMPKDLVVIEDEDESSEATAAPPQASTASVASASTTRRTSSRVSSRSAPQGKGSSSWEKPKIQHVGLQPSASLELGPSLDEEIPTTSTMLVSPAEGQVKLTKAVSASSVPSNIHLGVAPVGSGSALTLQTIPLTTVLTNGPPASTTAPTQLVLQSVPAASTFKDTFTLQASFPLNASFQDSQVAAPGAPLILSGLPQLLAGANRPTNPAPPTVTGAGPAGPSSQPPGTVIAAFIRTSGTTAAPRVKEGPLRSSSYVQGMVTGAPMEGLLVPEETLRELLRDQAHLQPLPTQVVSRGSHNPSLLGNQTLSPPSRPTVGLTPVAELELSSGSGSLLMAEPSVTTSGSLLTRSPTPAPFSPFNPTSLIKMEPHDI
In short: as §1

[6] = target: T3, ELK4 (Homo sapiens, UniProt P28324-2 1-405); details: protein: recombinant; tags: N-terminal GST; dsDNA, one strand shown
T3 sequence: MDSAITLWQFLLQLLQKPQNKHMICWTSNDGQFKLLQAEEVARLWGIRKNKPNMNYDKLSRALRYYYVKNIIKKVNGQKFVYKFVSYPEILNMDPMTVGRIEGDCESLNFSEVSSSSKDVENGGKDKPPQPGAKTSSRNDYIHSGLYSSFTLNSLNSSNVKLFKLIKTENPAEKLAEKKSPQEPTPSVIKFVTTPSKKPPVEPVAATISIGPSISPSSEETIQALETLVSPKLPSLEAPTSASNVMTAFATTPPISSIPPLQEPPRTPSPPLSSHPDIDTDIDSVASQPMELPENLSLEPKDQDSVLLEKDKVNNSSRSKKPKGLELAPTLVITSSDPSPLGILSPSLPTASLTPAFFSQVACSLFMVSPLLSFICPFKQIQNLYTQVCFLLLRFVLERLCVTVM
In short: as §1

[7] = target: T4, ETV2 (Homo sapiens, UniProt O00321 1-342); details: protein: recombinant; tags: N-terminal GST; dsDNA, one strand shown
T4 sequence: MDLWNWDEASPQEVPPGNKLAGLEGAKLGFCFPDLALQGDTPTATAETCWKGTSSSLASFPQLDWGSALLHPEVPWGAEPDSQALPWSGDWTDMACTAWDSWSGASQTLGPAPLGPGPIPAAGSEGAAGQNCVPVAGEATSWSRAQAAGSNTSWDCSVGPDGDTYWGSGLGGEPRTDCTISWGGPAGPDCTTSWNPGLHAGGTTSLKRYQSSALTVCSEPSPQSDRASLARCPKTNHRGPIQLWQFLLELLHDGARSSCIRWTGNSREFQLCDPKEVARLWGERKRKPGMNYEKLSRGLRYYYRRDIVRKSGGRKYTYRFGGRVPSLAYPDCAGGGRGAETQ
In short: as §1

[8] = target: T5, ELF3 (Homo sapiens, UniProt P78545 1-371); details: protein: recombinant; tags: N-terminal GST; dsDNA, one strand shown
T5 sequence: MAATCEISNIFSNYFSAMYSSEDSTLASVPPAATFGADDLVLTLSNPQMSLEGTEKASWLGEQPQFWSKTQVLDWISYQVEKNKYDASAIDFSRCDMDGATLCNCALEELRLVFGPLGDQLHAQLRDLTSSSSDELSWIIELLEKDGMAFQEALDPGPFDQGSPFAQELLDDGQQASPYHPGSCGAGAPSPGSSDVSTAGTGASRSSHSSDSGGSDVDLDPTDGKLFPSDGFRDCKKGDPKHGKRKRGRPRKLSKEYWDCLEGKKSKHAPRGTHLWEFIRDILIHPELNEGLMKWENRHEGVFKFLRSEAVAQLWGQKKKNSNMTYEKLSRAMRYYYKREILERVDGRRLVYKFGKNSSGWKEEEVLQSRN
In short: as §1

[9] = target: CRX (Homo sapiens, UniProt O43186 1-299); details: protein: recombinant; tags: N-terminal GST; dsDNA, one strand shown
Sequence of CRX (O43186 whole entry): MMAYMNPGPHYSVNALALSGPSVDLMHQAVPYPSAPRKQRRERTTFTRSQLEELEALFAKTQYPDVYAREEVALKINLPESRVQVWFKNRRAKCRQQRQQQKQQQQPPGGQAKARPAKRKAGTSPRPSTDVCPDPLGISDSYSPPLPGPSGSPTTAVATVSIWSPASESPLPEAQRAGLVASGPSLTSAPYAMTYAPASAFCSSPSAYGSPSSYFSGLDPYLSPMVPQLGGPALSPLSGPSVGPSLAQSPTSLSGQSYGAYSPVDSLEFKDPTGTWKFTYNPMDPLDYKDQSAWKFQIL
In short: as §1

[10] = target: ETV1 (Homo sapiens, UniProt P50549 1-477); details: protein: recombinant; tags: N-terminal GST; dsDNA, one strand shown
Sequence of ETV1 (P50549 whole entry): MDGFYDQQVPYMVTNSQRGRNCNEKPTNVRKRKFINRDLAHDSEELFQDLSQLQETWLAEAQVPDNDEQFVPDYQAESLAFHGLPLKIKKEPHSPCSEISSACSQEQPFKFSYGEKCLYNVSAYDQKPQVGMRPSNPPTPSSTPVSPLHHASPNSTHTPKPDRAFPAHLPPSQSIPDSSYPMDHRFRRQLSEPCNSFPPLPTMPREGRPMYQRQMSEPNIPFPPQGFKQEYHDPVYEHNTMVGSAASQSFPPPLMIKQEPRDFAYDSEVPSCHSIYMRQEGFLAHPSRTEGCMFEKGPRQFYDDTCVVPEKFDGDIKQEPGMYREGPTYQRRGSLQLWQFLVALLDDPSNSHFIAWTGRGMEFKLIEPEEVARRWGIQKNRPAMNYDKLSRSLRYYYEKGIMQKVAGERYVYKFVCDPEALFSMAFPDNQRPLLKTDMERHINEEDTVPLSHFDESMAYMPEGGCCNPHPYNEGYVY
In short: as §1

[11] = target: T6, ERF (Homo sapiens, UniProt P50548 1-548); details: protein: recombinant; tags: N-terminal GST; dsDNA, one strand shown
T6 sequence: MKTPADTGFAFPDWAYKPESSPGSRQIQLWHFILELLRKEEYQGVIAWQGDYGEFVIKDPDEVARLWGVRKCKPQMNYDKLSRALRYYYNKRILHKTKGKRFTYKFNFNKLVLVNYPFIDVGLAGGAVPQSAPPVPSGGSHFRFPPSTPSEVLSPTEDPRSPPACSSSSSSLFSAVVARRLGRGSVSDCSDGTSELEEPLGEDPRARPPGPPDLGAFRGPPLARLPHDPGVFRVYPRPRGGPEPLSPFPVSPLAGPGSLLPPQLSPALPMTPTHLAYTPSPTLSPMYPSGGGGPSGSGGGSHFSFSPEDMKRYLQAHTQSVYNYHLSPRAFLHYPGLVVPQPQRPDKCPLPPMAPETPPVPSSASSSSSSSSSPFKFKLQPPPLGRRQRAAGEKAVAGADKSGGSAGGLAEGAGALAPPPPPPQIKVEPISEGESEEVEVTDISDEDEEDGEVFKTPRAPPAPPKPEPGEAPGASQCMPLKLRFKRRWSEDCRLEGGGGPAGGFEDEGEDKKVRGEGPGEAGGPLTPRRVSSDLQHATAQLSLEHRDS
In short: as §1

[12] = target: T7, ETV3L (Homo sapiens, UniProt Q6ZN32 1-361); details: protein: recombinant; tags: N-terminal GST; dsDNA, one strand shown
T7 sequence: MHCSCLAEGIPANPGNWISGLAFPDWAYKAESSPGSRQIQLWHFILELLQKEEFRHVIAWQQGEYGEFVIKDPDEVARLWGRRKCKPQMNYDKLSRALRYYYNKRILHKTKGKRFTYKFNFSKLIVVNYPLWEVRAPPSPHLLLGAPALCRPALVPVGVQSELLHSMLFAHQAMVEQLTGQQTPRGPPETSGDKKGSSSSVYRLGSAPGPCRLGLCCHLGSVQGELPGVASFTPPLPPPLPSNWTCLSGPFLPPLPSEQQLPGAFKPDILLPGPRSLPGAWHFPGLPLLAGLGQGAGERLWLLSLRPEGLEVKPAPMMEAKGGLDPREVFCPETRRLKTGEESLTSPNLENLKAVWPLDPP
In short: as §1

[13] = target: T8, ETS2 (Homo sapiens, UniProt P15036 1-469); details: protein: recombinant; tags: N-terminal GST; dsDNA, one strand shown
T8 sequence: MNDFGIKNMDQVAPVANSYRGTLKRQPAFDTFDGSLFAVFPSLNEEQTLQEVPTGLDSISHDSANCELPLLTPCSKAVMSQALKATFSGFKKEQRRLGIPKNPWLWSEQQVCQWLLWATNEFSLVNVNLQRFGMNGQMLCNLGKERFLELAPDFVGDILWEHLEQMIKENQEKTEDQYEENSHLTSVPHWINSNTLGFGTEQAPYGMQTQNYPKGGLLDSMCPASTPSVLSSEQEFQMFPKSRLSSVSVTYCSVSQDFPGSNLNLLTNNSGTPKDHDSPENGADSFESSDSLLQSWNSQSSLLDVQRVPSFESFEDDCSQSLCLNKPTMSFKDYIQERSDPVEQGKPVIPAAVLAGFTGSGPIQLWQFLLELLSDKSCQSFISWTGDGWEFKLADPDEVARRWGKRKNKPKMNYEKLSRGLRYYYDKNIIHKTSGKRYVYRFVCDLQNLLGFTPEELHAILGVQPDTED
In short: as §1

[14] = target: T9, SPDEF (Homo sapiens, UniProt O95238 1-335); details: protein: recombinant; tags: N-terminal GST; dsDNA, one strand shown
T9 sequence: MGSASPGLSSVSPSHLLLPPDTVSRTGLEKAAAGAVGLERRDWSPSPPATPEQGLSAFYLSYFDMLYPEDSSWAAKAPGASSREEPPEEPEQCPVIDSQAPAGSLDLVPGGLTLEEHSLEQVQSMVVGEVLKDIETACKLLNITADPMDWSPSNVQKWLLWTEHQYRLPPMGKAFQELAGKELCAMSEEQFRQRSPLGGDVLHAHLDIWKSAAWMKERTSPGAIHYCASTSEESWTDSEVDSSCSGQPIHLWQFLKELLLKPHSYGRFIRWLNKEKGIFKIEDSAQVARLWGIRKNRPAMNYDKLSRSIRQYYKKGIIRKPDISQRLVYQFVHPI
In short: as §1

[15] = target: T10, ETV7 (Homo sapiens, UniProt Q9Y603 1-341); details: protein: recombinant; tags: N-terminal GST; dsDNA, one strand shown
T10 sequence: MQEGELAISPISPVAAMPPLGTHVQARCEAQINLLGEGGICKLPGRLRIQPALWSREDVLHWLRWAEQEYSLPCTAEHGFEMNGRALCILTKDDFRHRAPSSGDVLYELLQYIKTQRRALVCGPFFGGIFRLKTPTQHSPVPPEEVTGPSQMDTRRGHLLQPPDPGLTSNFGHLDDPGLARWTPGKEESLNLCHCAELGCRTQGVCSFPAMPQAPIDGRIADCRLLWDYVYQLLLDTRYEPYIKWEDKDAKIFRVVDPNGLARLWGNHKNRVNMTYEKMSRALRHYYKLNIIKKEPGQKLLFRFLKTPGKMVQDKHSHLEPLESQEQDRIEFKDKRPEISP
In short: as §1

[16] = target: T11, ELF5 (Homo sapiens, UniProt Q9UKW6-2 1-255); details: protein: recombinant; tags: N-terminal GST; dsDNA, one strand shown
T11 sequence: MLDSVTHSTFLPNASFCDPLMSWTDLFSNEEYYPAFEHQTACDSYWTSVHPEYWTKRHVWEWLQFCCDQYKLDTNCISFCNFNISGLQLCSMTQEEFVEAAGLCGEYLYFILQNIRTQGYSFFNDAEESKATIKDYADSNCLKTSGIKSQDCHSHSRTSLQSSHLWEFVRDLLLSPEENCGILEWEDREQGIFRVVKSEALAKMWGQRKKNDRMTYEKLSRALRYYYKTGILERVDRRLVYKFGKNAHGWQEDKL
In short: as §1

[17] = target: T12, ETV3 (Homo sapiens, UniProt P41162-2 1-143); details: protein: recombinant; tags: N-terminal GST; dsDNA, one strand shown
T12 sequence: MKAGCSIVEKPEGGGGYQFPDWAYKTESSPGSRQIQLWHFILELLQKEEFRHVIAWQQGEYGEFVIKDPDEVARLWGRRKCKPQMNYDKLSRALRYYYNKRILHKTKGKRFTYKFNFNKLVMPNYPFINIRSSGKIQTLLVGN
In short: as §1

[18] = target: ETV6 (Homo sapiens, UniProt P41212 1-452); details: protein: recombinant; tags: N-terminal GST; dsDNA, one strand shown
Sequence of ETV6 (P41212 whole entry): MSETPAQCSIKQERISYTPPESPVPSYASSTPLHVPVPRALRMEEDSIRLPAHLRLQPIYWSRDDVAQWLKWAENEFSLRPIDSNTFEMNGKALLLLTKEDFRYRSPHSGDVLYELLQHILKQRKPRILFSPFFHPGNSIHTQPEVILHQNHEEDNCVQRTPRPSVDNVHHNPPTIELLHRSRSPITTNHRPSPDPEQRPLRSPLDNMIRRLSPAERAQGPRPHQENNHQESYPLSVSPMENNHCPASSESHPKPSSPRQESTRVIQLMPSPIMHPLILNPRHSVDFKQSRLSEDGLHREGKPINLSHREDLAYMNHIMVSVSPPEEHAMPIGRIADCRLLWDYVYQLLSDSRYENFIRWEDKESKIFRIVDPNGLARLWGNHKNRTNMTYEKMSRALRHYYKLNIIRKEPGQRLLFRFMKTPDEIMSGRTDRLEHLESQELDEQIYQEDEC
In short: as §1

Sequence: CCCCAA
- binding signal [1]: 1.16 fold enrichment (6-mer frequency, TF over GST control)
- binding signal [2]: 1.12 fold enrichment (6-mer frequency, TF over GST control)
- binding signal [3]: 1.06 fold enrichment (6-mer frequency, TF over GST control)
- binding signal [4]: 1.06 fold enrichment (6-mer frequency, TF over GST control)
- binding signal [5]: 1.21 fold enrichment (6-mer frequency, TF over GST control)
- binding signal [6]: 1.16 fold enrichment (6-mer frequency, TF over GST control)
- binding signal [7]: 1.15 fold enrichment (6-mer frequency, TF over GST control)
- binding signal [8]: 1.24 fold enrichment (6-mer frequency, TF over GST control)
- binding signal [9]: 1.05 fold enrichment (6-mer frequency, TF over GST control)
- binding signal [10]: 1.15 fold enrichment (6-mer frequency, TF over GST control)
- binding signal [11]: 1.06 fold enrichment (6-mer frequency, TF over GST control)
- binding signal [12]: 1.2 fold enrichment (6-mer frequency, TF over GST control)
- binding signal [13]: 1.13 fold enrichment (6-mer frequency, TF over GST control)
- binding signal [14]: 1.11 fold enrichment (6-mer frequency, TF over GST control)
- binding signal [15]: 1.1 fold enrichment (6-mer frequency, TF over GST control)
- binding signal [16]: 1.12 fold enrichment (6-mer frequency, TF over GST control)
- binding signal [17]: 1.15 fold enrichment (6-mer frequency, TF over GST control)
- binding signal [18]: 1.14 fold enrichment (6-mer frequency, TF over GST control)
